# The sample as a whole holds a higher share of hits than the screen did.
# Cruzain Triton – cruzain (T. cruzi) inhibition with detergent. P25779. 200,000 compounds, 0.43% hits. purified cruzain, Z-FR-AMC fluorescence, 0.01% Triton. Potency, µM, for the others: max response, negative = inhibition, most hits filed as inhibitors;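 also: plate controls were neutral wells for no effect and buffer without enzyme for full effect; nearly all actives have a fitted effect of over 40% in size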
# Target sequence (P25779 123-467 limits assumed): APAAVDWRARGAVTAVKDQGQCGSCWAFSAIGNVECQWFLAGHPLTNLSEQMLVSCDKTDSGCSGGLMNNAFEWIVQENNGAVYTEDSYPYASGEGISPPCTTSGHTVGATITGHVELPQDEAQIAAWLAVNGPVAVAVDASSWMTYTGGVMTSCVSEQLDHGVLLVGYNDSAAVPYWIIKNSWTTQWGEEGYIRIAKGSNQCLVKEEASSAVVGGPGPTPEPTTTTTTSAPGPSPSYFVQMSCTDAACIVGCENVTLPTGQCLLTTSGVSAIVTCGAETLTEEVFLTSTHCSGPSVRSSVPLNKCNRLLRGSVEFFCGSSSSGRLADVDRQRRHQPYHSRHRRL
#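 Cruzain (1.5 nM) preincubated 15 min at RT with compound in 100 mM sodium acetate pH 5.5, 5 mM DTT, 0.01% Triton X-100. Reaction started with 2 uM Z-FR-AMC; AMC fluorescence (ex 360/em 450 nm) change over 60 s gave rate.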
# NS1 function inh – influenza NS1 inhibition | Potency, µM (titrated, usually from 46.1 µM), inactives show at the highest dose activity, positive = more growth | 270,000 compounds, 0.4% hits | AID 2326; calls by dose curve; also: actives are rising curves; nearly all actives have a fitted effect of over 50% in size
#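 In this qHTS, NS1 from influenza A is expressed in budding yeast, where it slows growth. Cells are switched from glucose to 2% galactose medium (pH 6.0, -URA), treated with compound, and growth recovery is read at OD600.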
# Cruzain inh noDet – inhibitors of Trypanosoma cruzi cruzain without detergent. 200,000 compounds, 2.3% hits. Potency, µM, inactives show max response, negative = inhibition, most hits filed as inhibitors. AID 1476. purified cruzain, Z-FR-AMC fluorescence, no detergent. P25779;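 also: plate controls were enzyme without inhibitor for no effect and buffer without enzyme for full effect; nearly all actives have a fitted effect of over 40% in size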
#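 Detergent-free condition (0.00005% Triton X-100) in acetate buffer pH 5.5 with DTT. 1.5 nM enzyme and compound were pre-mixed 15 min, then 2 uM Z-FR-AMC substrate added; reaction progress from fluorescence change between first and third reads (60 s).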
# Starred values were filed as active, the others as inactive; u = inconclusive; x = no result given; ! = repeats disagree. Unless noted, calls follow the shape of the dose curve; as a rule, active = well fitted curve in the direction sought with a large enough effect; inconclusive = small, poorly fitted or top-dose-only effect, or another doubt; inactive = no such curve, though single readings can be large; an effect the other way counts as inactive or inconclusive. Potency is read from the fitted curve at half-maximal effect.
SMILES,Cruzain Triton,NS1 function inh,Cruzain inh noDet
OC[C@@H]1O[C@@H](N2CCN([C@@H]3O[C@@H](CO)[C@@H](O)[C@H](O)[C@H]3O)CC2)[C@@H](O)[C@H](O)[C@H]1O,-1%,-5%,1%
Nc1c(C(=O)NCc2ccc(Cl)cc2)sc2nc(-c3ccc(F)cc3)ccc12,13µM*,x,10µM*
[O-]/[N+](=N\O)c1ccccc1,-2%,x,7%
COC(=O)C/C=C/[C@@H](C)[C@H](OC)c1c(Br)ccc2c1OCO2,-1%,x,-5%
N[C@@H](Cc1c[nH]c2cc([N+](=O)[O-])ccc12)C(=O)O,3%,0%,15%
COc1ccc(N2C(=O)CS(=O)(=O)C23C(=O)N(Cc2ccccc2)c2ccccc23)cc1 (configuration not stated),-3%,x,3.2µM*
COC(=O)C1C(O)CC[C@H]2CN3CCc4c([nH]c5ccccc45)C3C[C@H]12 (some centres not stated),-1%,x,-19%
COc1ccc(Nc2nnc(SCc3cc([N+](=O)[O-])cc4c3OCOC4)s2)cc1,0%,4%,20µM*
Cc1ccc2cc(CN(Cc3ccc4c(c3)OCO4)Cc3nnnn3Cc3ccco3)c(=O)[nH]c2c1C,-1%,-1%,32µM*
COc1ccc(NC(=O)c2ccc3c(c2)N(Cc2cccc(Cl)c2)C(=O)c2ccccc2S3=O)cc1Cl (configuration not stated),-5%,x,u
CCOc1ccccc1CNC(=O)c1cnc2sc(N3CCCC3)nn2c1=O,10%,x,-1%
O=C1C2=C(Nc3cc([N+](=O)[O-])ccc3N2)O[C@@H]1c1ccc([C@H]2OC3=C(Nc4ccc([N+](=O)[O-])cc4N3)C2=O)cc1,-3%,8%,-4%
Cc1ccc(N2CCN(C3=NC(=O)C(Cc4ccccc4)S3)CC2)cc1 (configuration not stated),28µM*,-10%,-4%
COc1cc2ccccc2c2cc([N+](=O)[O-])oc12,0%,-26%,-6%
N[C@@H](CSS(=O)(=O)O)C(=O)O,-4%,x,-4%
C(=N\Nc1nc2ccccc2[nH]1)/c1c[nH]c2ccccc12,u,11%,16µM*
CN[C@@H]1[C@H](O[C@@H]2O[C@H](C)[C@@](O)(CO)[C@H]2O[C@H]2[C@H](O)[C@H](O)[C@H](N=C(N)N)[C@@H](O)[C@@H]2N=C(N)N)O[C@@H](CO)[C@H](O)[C@H]1O,-5%,x,-3%
COc1ccc2c(c1)C(c1ccccc1C)CC(=O)O2 (configuration not stated),1%,x,-3%
COc1ccccc1NS(=O)(=O)c1cc([N+](=O)[O-])ccc1N/N=C/c1c[nH]c2ccccc12,6%,4%,10µM*
CN(C)CC[C@@H](C(=O)C(C)(C)C)c1ccccn1,-4%,-1%,-1%
CCc1cc2c(=O)nc3n(c2s1)Cc1ccccc1/C3=C(/O)c1ccccc1Cl,-2%,0%,25µM*
O=C(CN1C(=O)COc2ccc(S(=O)(=O)N3CCOCC3)cc21)N1CCN(c2ccc(Cl)cc2)CC1,-6%,x,u
C/C=C1/C(=O)C[C@H]2[C@@H]3CCC4=CC(=O)CC[C@]4(C)[C@H]3CC[C@]12C,-1%,x,5%
CCOc1ccc(N2Cc3ccccc3C2)cc1,4%,-9%,16µM*
CCN(CC)c1ccc(/C=N/NC(=O)c2cccc(S(=O)(=O)Nc3ccccc3OC)c2)c(O)c1,-4%,24%,20µM*
SMILES,Cruzain Triton,NS1 function inh,Cruzain inh noDet
Clc1ccc(/C=N/Nc2nnc(Cl)c3ccccc23)cc1,-1%,-1%,25µM*
Cc1cccc(CN2C(=O)N/C(=C/c3ccc(C)s3)C2=O)c1,2%,-6%,-2%
CCc1ccc(NCc2cc3ccc(OC)cc3n(CC(=O)Nc3ccc(C)c(Cl)c3)c2=O)cc1,-3%,x,25µM*
CCNS(=O)(=O)c1ccc(C)cc1,5%,x,-4%
COc1ccc(C2Nc3ccccc3C(=O)N2Cc2ccco2)cc1COc1ccc([N+](=O)[O-])cc1 (configuration not stated),0%,0%,u
C=CCOC(=O)C1=C(C)NC(SCC(=O)Nc2ccc(C)c(Cl)c2)=C(C#N)C1c1ccco1 (configuration not stated),-7%,-5%,10µM*
Cc1cc(C(=O)COC(=O)CC2Sc3ccccc3NC2=O)c(C)n1-c1ccc2c(c1)OCO2 (configuration not stated),-1%,u,25µM*
CN1CC(=O)N(CC(=O)Nc2ccc(OC(F)(F)F)cc2)c2ccccc2C1=O,-1%,x,19%
Cc1ccc2nc(/C(C#N)=C\c3ccc([N+](=O)[O-])o3)[nH]c2c1,-7%,-138%,u
COc1ccc(N=c2oc3cc(O)ccc3cc2C(=O)NCC2CCCO2)cc1 (configuration not stated),5%,-2%,-20%
CCOC(=O)C1=C(N)n2c(s/c(=C/c3ccco3)c2=O)=C(C(=O)OC)C1c1ccco1 (configuration not stated),-2%,u,13µM*
Cc1ccc(C(=O)COC(=O)C2CC(=O)N(c3nc(-c4ccccc4)cs3)C2)cc1C (configuration not stated),2%,7%,32µM*

# Screening results from PubChem.
